Rab9 prom act = Rab9 promoter activation. Huh7 Rab9 promoter-luciferase reporter, luminescence, 24 h. Potency, µM (highest dose often 9.22 µM), for the others: at the highest dose activation, negative = inhibition, usual class: activators. 320,000 tested, 2.8% active; further: % of control where 0% means no effect; nearly all actives have a fitted effect of over 60% in size
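Quantitative HTS format; Huh7 Rab9-luciferase reporter cells (1500/well) receive compound 2 h post-plating, incubate 24 h at 37 °C, then get luciferase reagent for 10 min before luminescence reading.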
SMN2 splice enh = increases expression of the SMN2 splice variant. HEK293 SMN2-luciferase splicing reporter, luminescence, 30-36 h. Potency, µM (top dose mostly 46.1 µM), for inactives: at the highest dose activity change, positive = activation, actives largely listed as activators. 210,000 tested, 2.8% active. AID 1458; further: % of control where 0% means no effect; nearly all actives have a fitted effect of over 55% in size
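HEK293 cells carry an SMN2 […]–luciferase reporter in which exon 7 inclusion puts luciferase in frame. Cells were plated 10-12 h before compound addition, then incubated 30-36 h at 37C. ONE-Glo luminescence was read; sodium butyrate at 4.5 mM final served as control.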
KinaseGlo FLuc = blocks Kinase-Glo luciferase, a counter-screen artifact; Q27757; Potency, µM (highest dose often 38.3 µM), for the others: at the top dose activity change, negative = inhibition, usual class: inhibitors; Kinase-Glo luciferase, ATP luminescence, 8 min; AID 1379; 200,000 tested, 0.28% active; further: on the % scale 0 is the no-effect control and ±100 the full control effect; nearly all actives have a fitted effect of over 60% in size
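Substrate mix (final 50 mM imidazole pH 7.2, 50 mM KCl, 7 mM MgCl2, 10 uM ATP, 0.01% Tween 20, 0.05% BSA) plus pin-tool compound, then Kinase-Glo detection mix; 8 min ambient, luminescence read.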
FLuc modulator = counter-screen for miR-21 project: firefly luciferase inhibitors or activators. P08659. purified FLuc, Km substrates, luminescence inhibition. Potency, µM (series often up to 57.5 µM), without a hit: at the highest dose activity change, negative = inhibition, actives largely listed as inhibitors. 360,000 tested, 6.9% active;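 further: plate controls were vehicle for no effect and reference inhibitor for full effect; nearly all actives have a fitted effect of over 55% in size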
Target sequence (P08659 whole entry, looked up): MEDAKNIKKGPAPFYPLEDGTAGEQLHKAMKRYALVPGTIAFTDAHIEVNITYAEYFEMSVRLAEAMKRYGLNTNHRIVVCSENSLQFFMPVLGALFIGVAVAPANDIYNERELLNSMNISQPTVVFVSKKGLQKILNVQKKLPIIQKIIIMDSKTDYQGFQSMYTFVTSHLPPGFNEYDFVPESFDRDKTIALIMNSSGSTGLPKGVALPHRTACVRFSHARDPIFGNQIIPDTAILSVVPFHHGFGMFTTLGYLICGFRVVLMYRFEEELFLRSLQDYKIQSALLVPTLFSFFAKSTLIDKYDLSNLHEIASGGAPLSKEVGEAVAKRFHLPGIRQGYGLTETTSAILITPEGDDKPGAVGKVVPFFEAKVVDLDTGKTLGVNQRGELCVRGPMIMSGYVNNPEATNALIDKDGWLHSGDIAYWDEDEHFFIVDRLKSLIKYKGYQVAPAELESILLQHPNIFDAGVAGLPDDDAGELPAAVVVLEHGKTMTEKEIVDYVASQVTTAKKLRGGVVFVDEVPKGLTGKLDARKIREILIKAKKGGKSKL
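Purified P. pyralis luciferase (10nM final) with 10uM D-luciferin and 10uM ATP (Km levels) in 50mM Tris acetate pH 7.5, 10mM Mg acetate, 0.01% Tween-20, 0.05% BSA; qHTS 6-point titration, ~60 µM downward; luminescence read.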
NPC1 promoter act = activates the NPC1 promoter; AID 485313; Potency, µM (top dose mostly 9.22 µM), inactives show at the top dose activation, most hits filed as activators; 320,000 tested, 2.4% active; Huh7 NPC1 promoter luciferase reporter, 24 h; further: % of control where 0% means no effect; nearly all actives have a fitted effect of over 60% in size
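Luciferase expression driven by the NPC1 promoter was measured in stably transfected Huh7 cells after a 24 h compound incubation, using a luciferase reagent and a luminescence read.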
ELG1 genotox = induces genotoxicity in HEK293T cells with luciferase-tagged ELG1; HEK293T ELG1-luciferase reporter, luminescence, 16 h; Potency, µM (series often up to 46 µM), inactives show at the top dose activity change, positive = activation, most hits filed as activators; 330,000 tested, 1.3% active; AID 504466; further: % of control where 0% means no effect; nearly all actives have a fitted effect of over 60% in size
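Step 1: seed 2,000 HEK293T ELG1-luciferase cells per well. Step 2: add compound or DMSO, incubate 16 hr at 37 °C. Step 3: ONE-Glo, 30 min at room temperature, read luminescence.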
Active calls of the source: *; ? = inconclusive; nt = no result shown; [ ] = dose if it differs, or a comment. An excerpt weighted towards active compounds, which were near 7.3% of everything screened. The call rests on the fitted dose curve; in most records, active means well fitted curve in the direction sought with a large enough effect; inconclusive means small, poorly fitted or top-dose-only effect, or another doubt; inactive means no such curve, though single readings can be large; an effect the other way counts as inactive or inconclusive. Potency means the concentration at half of the fitted maximal effect.

SMILES	Rab9 prom act	SMN2 splice enh	KinaseGlo FLuc	FLuc modulator	NPC1 promoter act	ELG1 genotox
CC(C)c1ccc(/C=C2\SC(=S)N(CCC(=O)NCCCn3ccnc3)C2=O)cc1	-39%	nt	nt	2.4µM*	-7%	2%
CCC(=O)Nc1c(-c2ccc3ccccc3c2)nc2ccccn12	?	nt	nt	3.8µM*	17%	11%
Nc1c(-c2ccccc2)c(CSc2nc3ccccc3[nH]2)nn1-c1cccc(C(=O)O)c1	2%	10%	1%	?	-2%	-3%
CS(=O)(=O)c1ccccc1-c1nnc(-c2ccc(Cl)cc2)o1	?	4%	-2%	?	-4%	13%
CCCN1C(=O)S/C(=C\c2ccc(N3CCOCC3)o2)C1=O	?	-23%	9%	?	22%	?
O=C(CN1C(=O)c2ccccc2S1(=O)=O)c1ccc2c(c1)OCCCO2	-54%	nt	nt	2.1µM*	-40%	-15%
COc1ccc(O)c(/C=N/N2CCCCC2)c1	2µM*	nt	nt	9.5µM*	3.2µM*	?
C=CCc1ccc(OCCOCCN(C)C)c(OC)c1	1%	4%	15%	1%	-2%	-4%
CC(=O)c1ccc2c3c(cccc13)C(=O)N(CCc1ccccc1)C2=O	4µM*	nt	-2%	11µM*	4µM*	-4%
CCOC(=O)c1sc(N/N=C/c2cccc(C)c2)nc1C	?	20%	0%	8.5µM*	?	11%
COc1ccc(NC(=O)COc2ccccc2)c(OC)c1	?	21%	2%	19µM*	?	18µM*
CSc1ccccc1-c1nnc(-c2ccc(Cl)c(Cl)c2)o1	?	12%	-3%	7.6µM*	?	?
CC(=O)C(C)Oc1ccc2c3c(c(=O)oc2c1)CCCC3 (configuration not stated)	24%	-4%	3%	15µM*	22%	?
Cc1sc(NC(=O)c2sc3nc4c(C)cccc4cc3c2N)c(C#N)c1C	?	-4%	-5%	0.54µM*	26%	?
CCC(NC(=O)CCc1c(C)c2cc3c4c(oc3cc2oc1=O)CCCC4)C(=O)O (configuration not stated)	6%	nt	nt	15µM*	-2%	6%
O=C(NNC(=O)c1ccc2ccccc2n1)c1ccc(O)cc1	-3%	nt	nt	?	-3%	1%
CCOC(=O)Cc1ccc2sc(-c3ccccc3)nc2c1	1.6µM*	16µM*	?	0.48µM*	3.2µM*	6.5µM*
O=C(NCc1ccccc1Cl)C(=O)NCC(c1ccc2c(c1)OCO2)N1CCOCC1 (configuration not stated)	nt	nt	nt	0%	nt	nt
Cc1nc(S/C(=C/c2ccc(-c3ccc(Cl)cc3)o2)C(=O)O)n[nH]1	-1%	-36%	0%	8.5µM*	13%	6%
CCn1c(CN2CCCCC2)nc2cc(NC(=O)COc3ccccc3C(C)(C)C)ccc21	nt	nt	nt	-6%	nt	nt
COc1cc(OC)c(Nc2ncnc3onc(-c4cccc(Cl)c4)c23)cc1Cl	nt	-1%	nt	-3%	nt	nt
Fc1cccc(/C=N/Nc2nncc3ccccc23)c1	?	nt	nt	0.6µM*	0.32µM*	0.73µM*
Cc1ccc(CNC(=O)c2ccc3c(c2)N(Cc2cccc(C)c2)C(=O)CS3)cc1	nt	0%	nt	-3%	nt	nt
Cc1ccc(CNS(=O)(=O)c2c(C)nc3sc(C)cn3c2=O)cc1	nt	nt	nt	-4%	nt	nt
CC1=NN(C(N)=S)C(=O)C1N=Nc1ccc(O)cc1 (configuration not stated)	2%	nt	-2%	27µM*	-11%	9%
SMILES	Rab9 prom act	SMN2 splice enh	KinaseGlo FLuc	FLuc modulator	NPC1 promoter act	ELG1 genotox
Cc1ccc2c(cnn2C(=O)CCCC(=O)NCc2ccc(F)cc2)c1	29%	nt	nt	13µM*	7%	-8%
Cc1ccc(NC(=O)CSc2nc3c(sc4ccccc43)c(=O)n2CCCC(=O)NC2CCCC2)cc1C	nt	-3%	nt	-1%	nt	nt
O=C1NCCN/C1=C\C(=O)c1ccc(Cl)cc1	3.5µM*	nt	nt	11µM*	1.6µM*	?
COc1cccc(CC(=O)Nc2ccc(-c3nc4ccccc4s3)cc2)c1	nt	nt	nt	6µM*	nt	nt
CS(=O)(=O)Nc1ccc(-c2nc3ccccc3s2)cc1	nt	nt	nt	1.1µM*	nt	nt
CCOc1ccc(C(=O)N2CCN(Cc3ccccc3)CC2)cc1	5%	-9%	4%	-5%	-5%	-4%
CCOC(=O)C1CCN(C(=O)CNC(=O)c2nn(-c3ccc(OC)c(OC)c3)c(=O)c3ccccc23)CC1	17%	nt	nt	4.8µM*	13%	-2%
COc1ccc(NC(=O)CSc2ccccc2)c(OC)c1	4µM*	22µM*	-4%	27µM*	?	15%
O=C(/C=C/c1ccc2c(c1)OCO2)c1ccco1	?	2%	-3%	2.1µM*	26%	?
CSc1ccc(C(=O)N2CCc3ccc(NC(=O)c4ccccn4)cc3C2)cc1	?	nt	nt	19µM*	?	-34%
CSc1ccc(C2c3c(-c4ccccc4O)n[nH]c3C(=O)N2Cc2ccncc2)cc1 (configuration not stated)	nt	1%	nt	?	nt	nt
CC1CCCC(C)N1C(=O)c1cc(-c2ccc(Cl)c(Cl)c2)on1 (configuration not stated)	?	27%	-2%	12µM*	?	13%
Cc1cccc(NC(=O)c2ccccc2O)c1C	?	11%	2%	13µM*	?	2%
COc1ccc(NC(=O)c2ccccc2NC(=O)c2ccccc2)cc1	8%	nt	nt	?	16%	6%
Oc1ccc(N=Nc2n[nH]c(-c3ccccc3)n2)cc1	1µM*	?	-16%	3.8µM*	1.6µM*	8.2µM*
C/C(N)=C(/C#N)C(=O)CSc1nnc(-c2ccccc2Br)o1	0.4µM*	2.8µM*	-5%	0.85µM*	0.45µM*	2.6µM*
CCOC(=O)C1CCN(C(=O)Cn2ncc3c4ccccc4n(C)c3c2=O)CC1	nt	-5%	nt	-11%	nt	nt
CCc1ccc(-c2ccc(SCc3ccccn3)nn2)cc1	?	?	-4%	8.5µM*	3.2µM*	?
CCOc1ccc(CSC(=N)N)cc1Cl	-10%	nt	nt	-2%	-1%	-20%
COc1cc(/C=C(\C#N)c2nc3ccccc3[nH]2)cc(OC)c1O	19%	8%	0%	12µM*	1%	4%
Cc1cc(NC(=O)CCC(=O)NNC(=O)c2ccc(C(C)(C)C)cc2)no1	11%	5%	-10%	2.4µM*	4%	8%
Cc1ccccc1-c1coc2cc(O)ccc2c1=O	-5%	4%	-1%	-3%	-1%	-2%
O=C(O)c1c(Sc2ccccc2)c2cc(Cl)ccc2n1Cc1ccc(Cl)cc1	nt	2%	0%	nt	nt	nt
COC(=O)c1ccc(COc2ccc(/C=N/Nc3cccc(C(=O)O)c3)cc2)cc1	0.4µM*	nt	nt	2.7µM*	0.71µM*	?

Compound activity (PubChem)
